The text below walks through data of the supplement of paper PMC8699584.

For orientation: cell viability means a read-out of living cells in per cent, often relative to untreated cells.

Several values for one entry are separate records, joined by “and”; a condition that tells them apart may be missing. Identical values can stand only once. Counter-ions that a name gives are not always drawn. ± gives the standard deviation of the averaged measurements.

The assay has as its system Mv4-11. Put plainly: cell viability relative to DMSO control (bortezomib = 0%); higher = less growth inhibition. The conditions noted are these: 10 nM; 72 h. The method in brief: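 In duplicate runs, a library of 679 approved and investigational compounds in 384-well plates received acute myeloid leukemia cells at 1000 cells per well in 50 µL, with each compound at a single 10 nM dose for 72 h. CellTiter-Glo luminescence, read on an EnVision reader, served as the viability measure. Each plate was normalized by linear regression between DMSO-treated cells (100%) and positive-control-treated cells (0%).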
As for `CN(C)CCOc1ccc(-c2nc(-c3ccncc3)c(-c3ccc4c(c3)CC/C4=N\O)[nH]2)cc1`, the cell viability came out at 101 ± 4%. Regarding `O=C(c1ccc(F)c(F)c1Nc1ccc(I)cc1F)N1CC(O)([C@@H]2CCCCN2)C1` [Cobimetinib], the cell viability came out at 103.3 ± 0.5%. For the molecule `O=c1[nH]c(C2CCCN2)nc2c1oc1ccc(Cl)cc12` (stereo not given), the cell viability worked out at 107 ± 3.5%. With `CCc1cnn2c(NCc3ccc[n+]([O-])c3)cc(N3CCCC[C@H]3CCO)nc12`, the cell viability is 86.6 ± 15%. As for `CN1C(=O)C(Cc2c[nH]c3ccccc23)NC1=S` (stereo not given) [Necrostatin-1], the cell viability turned out to be 93.4 ± 10%. For the molecule `CN1CCN(c2ccc(C(=O)Nc3cc(-c4cccc(NS(=O)(=O)c5ccccc5)c4)[nH]n3)cc2)CC1`, the cell viability came out at 85.5 ± 9.9%. In the case of `CNc1nc(Nc2cn(C(C)(C)C#N)nc2C)ncc1C(F)(F)F`, the cell viability was determined as 117 ± 11%. As for `COc1cc(OC2CCN(C)CC2)ccc1Nc1ncc2c(n1)n(C1CCCC1)c(=O)n2C`, the figure is 104.1 ± 0.45%. Consider `COc1cc2ncnc(Oc3ccc(CC(=O)Nc4cnn(C(C)C)c4)cc3)c2cc1OC`, for which the cell viability came to 29.8 ± 2.1%.

In the case of `Cc1ccc(-c2csc3ncnc(SCCC(=O)O)c23)cc1`, the cell viability was 117 ± 10%.

Regarding `Nc1nc2cc(-c3ccc4ncc(C(=O)N5CCOCC5)n4c3)ccc2o1`, the cell viability came out at 105 ± 16%.

As to `CCCCCCCCCCCCCCCCCCOP(=O)([O-])OC1CC[N+](C)(C)CC1` [Perifosine (KRX-0401)], the cell viability is 110 ± 5.1%. For `FC(F)c1nc2ccccc2n1-c1nc(N2CCOCC2)nc(N2CCOCC2)n1`, the cell viability turned out to be 122 ± 12%.

In the case of `CCCCCCCCCCCCCCCCn1cc[n+](Cc2ccccc2)c1C`, the cell viability stood at 111 ± 5.8%. As for `O=C1Nc2cc(Br)ccc2/C1=C1/Nc2ccccc2/C1=N\O`, the figure is 91.4 ± 8.7%; as for `O=c1cc(N2CCOCC2)oc2c(-c3cccc4c3sc3ccccc34)cccc12`, 108 ± 8.2%. With `C=CC(=O)Nc1cccc(Nc2nc(Nc3ccc(OCCOC)cc3)ncc2F)c1`, the cell viability stood at 110 ± 6.4%.

Turning to `c1cc(-c2cnn3cc(-c4ccc(N5CCNCC5)cc4)cnc23)c2cccnc2c1`, the cell viability was found to be 103 ± 1.1%. For the molecule `NC(=O)c1ccc(N(C(N)=O)c2c(F)cccc2F)nc1-c1ccc(F)cc1F`, the cell viability was found to be 98.7 ± 8.1%. With `Cc1ccc(NC(=O)c2ccc(CN3CCN(C)CC3)cc2)cc1Nc1nc(-c2cccnc2)cs1` [Masitinib (AB1010)], the cell viability was 116 ± 26%. Consider `NC(=O)c1ccccc1Nc1ccnc(Nc2cccc(O)c2)n1`, for which the cell viability is 89.2 ± 14%. On to `C=CC(=O)Nc1cc2c(Nc3ccc(F)c(Cl)c3)ncnc2cc1OCCCN1CCOCC1` [Canertinib (hydrochloride)], for which the cell viability worked out at 103 ± 7.2%. On to `CC(C)CCN1c2nc(Nc3cc(F)c(O)c(F)c3)ncc2N(C)C(=O)C1C` (stereo not given), for which the cell viability amounted to 114 ± 6.3%.

Take `CC(C)c1ccc2c(c1)CC[C@H]1[C@](C)(CN)CCC[C@]21C` [Leelamine]: the cell viability was determined as 101 ± 9.8%. Turning to `CC(=O)CC(c1ccccc1)c1c(O)c2ccccc2oc1=O` (stereo not given) [Warfarin sodium], the cell viability was 114 ± 4.9%. Turning to `Fc1ccc2[nH]ccc2c1-c1nc(N2CCOCC2)c2sc(CN3CCN(CC4CC4)CC3)cc2n1`, the cell viability turned out to be 119 ± 7.6%. For `C#Cc1cccc(Nc2ncnc3cc(OC)c(OCCCCCCC(=O)NO)cc23)c1`, the cell viability was 120 ± 20%. For `CNC(=O)c1ccccc1Sc1ccc2c(/C=C/c3ccccn3)n[nH]c2c1` [Axitinib], the cell viability amounted to 118 ± 10%.

For `Cn1cc(-c2cnn3c(N)c(Br)c([C@@H]4CCCNC4)nc23)cn1`, the cell viability stood at 104 ± 4.8%. On to `Cn1c(=O)n(-c2ccc(C(C)(C)C#N)cc2)c2c3cc(-c4cnc5ccccc5c4)ccc3ncc21`, for which the cell viability amounted to 109 ± 15%. Turning to `OCCn1cc(-c2cnc3nnn(Cc4ccc5ncccc5c4)c3n2)cn1`, the cell viability is 112 ± 8.7%. For `COc1cc2ncnc(Nc3cccc(Cl)c3)c2cc1OC`, the cell viability was determined as 108 ± 7.1%.

Consider `Cn1cnc(N)c2ncnc1-2` [3-Methyladenine (3-MA)], for which the cell viability was 77.5 ± 24%.

For `CS(=O)(=O)c1ccc(-c2nc(-c3ccc(F)cc3)c(-c3ccncc3)[nH]2)cc1`, the cell viability is 100.3 ± 0.91%. Take `CONC(=O)c1ccccc1Nc1cc(Nc2cc(C)nn2C(C)C)ncc1Cl`: the cell viability amounted to 105 ± 1.3%. In the case of `COc1cc2ncnc(Nc3cccc(O)c3)c2cc1OC`, the cell viability was found to be 109 ± 8.6%. Regarding `c1ccc(-c2[nH]ncc2-c2ccnc3ccccc23)nc1`, the cell viability was 111% and 113%. On to `C#Cc1cccc(Nc2ncnc3cc(OCCOC)c(OCCOC)cc23)c1` [Erlotinib], for which the cell viability was 102 ± 10%. With `Cn1cnc2c(NCc3ccccc3)nc(NCCO)nc21` [Olomoucine], the cell viability was determined as 104.2 ± 1%. For `Cc1cc2sc(NC(=O)Cc3ccccc3)nc2cc1Cl`, the cell viability was 119 ± 4.2%.
